The campaign covered roughly 140,000 compounds. About 4,300 (3.1%) were called active. Not shown: some 21% with an inconclusive outcome. This is one part of a sample in which actives are shown more often than they occur. A number with no mark means an inactive call.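 How the source made its calls: active means readout at or below -70, meaning at least 70% loss of cells showing the perinucleolar compartment, a nuclear body marking cancer cells; inconclusive means readout between -30 and a set limit; inactive means the rest.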

Our source for the activity change (PNC), negative = inhibition values is PubChem BioAssay AID2417 (National Center for Advancing Translational Sciences (NCATS), 2010).

This test can be described thus: High Content Assay for Compounds that inhibit the Assembly of the Perinucleolar Compartment. The following applies: PC3M PTB-GFP, PNC prevalence imaging, 16 h; at 10 µM; stronger effect = lower value. From the text:
High Content Assay for Compounds that inhibit the Assembly of the Perinucleolar Compartment NIH Chemical Genomics Center [NCGC] NIH Molecular Libraries Probe Centers Network [MLPCN] MLPCN Grant: MH082371-01A2 Assay Submitter (PI): Sui Huang, Northwestern University, Feinberg School of Medicine, Cell and Molecular Biology, Chicago, Illinois. The perinucleolar compartment (PNC) is a non-membrane-bound nuclear subdomain that is associated with but structurally distinct from the nucleolus. The PNC is a heritable trait, in which the number of PNCs per cell in daughter cells often mimics that of their mother cells. The PNC is heterogeneous in shape, is stable through interphase, disassembles during mitosis, and reassembles in early G1. The PNC is concentrated with newly synthesized RNA polymerase III (pol III) RNAs (MRP RNA, RNAse P H1 RNA, hY RNAs[hY1, 2, 5], Alu RNA, and SRP [7SL] RNA) and RNA binding proteins (nucleolin, PTB, CUG-BP, KSRP, Raver1, Raver2, and Rod). […] Extensive in vitro studies have shown that the PNC is unique to tumor cells and preferentially forms in tumor cells derived from solid tissues. Examination of cancer cell lines from various origins and malignant capacities has shown that PNC prevalence correlates with the malignancy of tumors and has the potential to be developed as a pan-cancer prognostic marker. […] Although the PNC is associated with a DNA locus and a handful of components have been identified, much remains to be investigated regarding the structure and function of the PNC and its mechanistic link to cancer. We have previously shown that PNC prevalence reduction is a valid strategy to identify compounds that can be used to study the structure and function of the PNC. It is necessary, however, to create a screening platform that is able to test a large number of compounds in an automated fashion. Here we report the development and robustness of an automated whole-cell phenotypic image-based screening assay that is capable of identifying such compounds.
PNC High Content Imaging Assay Procedure: 1. Cells at a density of 75-90% confluency in T175 flasks were harvested using 7 ml TrypLE Express cell dissociation reagent. After dissociation (5 minutes room temperature incubation) 10 ml of complete media was added to the TrypLE/cell suspension. The liquid was transferred to a 50 ml Conical tube and cells were pelleted at 1000 RPM for 5 min. Supernatant was removed and cells were resuspended to a final density of 150-200 cells/ul in complete media. 2. Cells were plated in 5 ul volume (750-1000 cells/well) into 1536 well Black uclear Aurora Low Base plates and allowed to recover and adhere at 37 C in a humidified 5% CO2 incubator for 4 hours. 3. After 4 hour incubation, compound libraries (23 nl of […] in columns 5-48) were transferred to the plates in duplicate using a 1536 well pintool. Camptothecin positive control (59 uM final) was added to column 2 and 1:3 dilutions of camptothecin was added to column 3. DMSO negative controls were present in columns 1 and 4. 4. After a 16 hour incubation in the 37 C incubator, cells were fixed by the addition of 4 ul of 6% EM grade paraformaldehyde (containing 0.1% triton X 100) directly to the cells. The plates were incubated at room temperature for 20 minutes. The liquid was removed using a 32 channel Kalypsys aspirator and the fixed cells were washed twice with 5 ul PBS followed by a final addition of 5 ul PBS containing 1 ug/ml Hoechst 33342. 5. Fixed plates were sealed and sotred at 4C until imaged. 6. Plates were imaged on an InCell 1000 automated microscope using a 20 x objective, a standard FITC filter set, no camera binning, and an exposure time of ~100-150 msec/well. 7. Data analysis. PNC prevalence was determined using the Multitarget analysis module from InCell Workstation software (V3.5 ) and analysis was run on a quad core workstation using the Incell Developer Toolbox (V1.7). […]
In the case of `Cn1nccc1CNC(=O)c1ccnn1C`, the activity change (PNC), negative = inhibition was 23.5%. The result for `Cc1cccc(OCCNC(=S)NC(=O)c2cccnc2)c1` reads 17.2%; that for `CCOC(=O)C1CCN(Cc2coc3ccc(Cl)cc3c2=O)CC1`, -80.9% (active). Regarding `CCCCOc1ccc(CSC(=N)N)cc1[N+](=O)[O-]`, the activity change (PNC), negative = inhibition is -6.06%. As for `Cc1ccc2c(c1)C(c1ccccc1)N(C(=O)c1ccc(S(=O)(=O)N3CCOCC3)cc1)CC(=O)N2` (configuration not stated), the activity change (PNC), negative = inhibition was 7.14%. The result for `CCNS(=O)(=O)c1ccc(NC(=O)Nc2cccc(C(F)(F)F)c2)cc1` reads -8.69%. On to `CCc1ccc(NC(=O)CSc2nc3ccccc3c(=O)n2CCN2CCOCC2)cc1`, for which the activity change (PNC), negative = inhibition was -23.7%. Next, `COc1ccc(-n2nnnc2-c2nc3ccccc3s2)cc1`: -8.45%. Next, `CC1=C(C(=O)Nc2cc(C)ccn2)C(c2cnn(C)c2)C2=C(CC(c3ccccc3)CC2=O)N1` (configuration not stated): 20.8%. In the case of `Cc1cc(C)cc(OCC(=O)Nc2nc3ccc([N+](=O)[O-])cc3s2)c1`, the activity change (PNC), negative = inhibition is 84.2%. The result for `COc1ccc(S(=O)(=O)N2CCC(C(=O)N3CCc4ccccc4C3)CC2)cc1OC` reads -84.1% (active); that for `CC(O)c1nc2ccccc2n1Cc1ccc([N+](=O)[O-])cc1` (configuration not stated), 9.78%; that for `N#CCCN1CCN(S(=O)(=O)c2ccc(S(=O)(=O)NC3CC3)cc2)CC1`, -11.6%. With `COC(=O)c1ccc(CSc2ccccc2C)o1`, the activity change (PNC), negative = inhibition is -112% (active). The result for `COc1ccccc1Nc1nc(N)nc(CN(C)C2CCCCC2)n1` reads -29.7%; that for `CCc1ccc(-c2cc(C(=O)NN3CCN(C)CC3)c3ccccc3n2)cc1`, -5.44%. Next, `COc1ccc(C2COC(=O)C2=N)c(NC(=O)c2ccccc2)c1` (configuration not stated): -25.6%; `Cc1ccc(NC(=O)CN2CCC3(O)CCCCC3C2c2ccc3c(c2)OCO3)c(C)c1` (configuration not stated): -90% (active); `CCOC(=O)C1CCN(C(=O)/C=C/c2cc(OC)c(OC)c(OC)c2)CC1`: 5.16%. Consider `CCCc1[nH]nc2c1C(C1CC=CCC1)C(C#N)=C(N)O2` (configuration not stated), for which the activity change (PNC), negative = inhibition is 26.7%. As to `Cc1ccc(/C(N)=N/OC(=O)COc2ccc(Cl)c(C)c2)cc1`, the activity change (PNC), negative = inhibition was 48.8%.

As to `Cc1c(C2=CCN(S(=O)(=O)c3ccc(Cl)cc3)CC2)c2ccccc2n1C`, the activity change (PNC), negative = inhibition was 30.7%. The result for `CC(NC(=O)CCC(=O)N1CCN(S(=O)(=O)c2ccc(Cl)cc2)CC1)c1ccccc1` (configuration not stated) reads -12.6%; that for `COc1ccccc1N1CCN(C(=O)c2c(-c3c(Cl)cccc3Cl)noc2C)CC1`, -86.9% (active).

As to `Cc1cc(=O)n2nc(N3CCCC(C(=O)NCCC4=CCCCC4)C3)sc2n1` (configuration not stated), the activity change (PNC), negative = inhibition was 6.76%. The result for `CC(NC(=O)COC(=O)C1CCN(S(=O)(=O)c2ccccc2C(F)(F)F)CC1)c1ccccc1` (configuration not stated) reads -108% (active); that for `O=C1OC(OC(=O)c2ccccc2Br)C(N2CCOCC2)=C1Cl` (configuration not stated), 84.2%; that for `CCOc1ccc(C(=O)NC2CCN(C(=O)Nc3ccccc3OC)CC2)cc1`, 37.5%. Next, `CC(=O)Nc1cccc(NC(=O)c2c(-c3ccccc3)noc2C)c1`: 19.7%. Next, `O=C(COC(=O)c1cc(-c2cccs2)nn1-c1ccccc1)Nc1cc([N+](=O)[O-])ccc1Cl`: 21.6%; `O=C(c1ccc2c(c1)OCO2)N1CCOCC1`: -100% (active); `COc1cc(/C=N/NC(=O)Nc2ccccc2)ccc1OCCOc1ccccc1C`: -16.5%. For `O=C(CCCOc1ccccc1)Nc1cccc(C(=O)O)c1`, the activity change (PNC), negative = inhibition is 11.1%. Consider `O=C(CN1CCN(C2CCCCC2)CC1)Nc1ccccc1N1CCCCC1`, for which the activity change (PNC), negative = inhibition is -8.13%. Turning to `Cc1cc(Cl)c(S(=O)(=O)NCC2CCCO2)cc1OCC(N)=O` (configuration not stated), the activity change (PNC), negative = inhibition is 9.99%. The result for `Cc1ccc(N(Cc2cc3ccccc3[nH]c2=O)C(=O)c2cccs2)cc1` reads 4.02%; that for `CS(=O)(=O)Nc1ccc(C(=O)N2CCCC2)cc1`, 3.33%; that for `COC(=O)C1C(=O)NCC1c1ccc(C)cc1` (configuration not stated), -2.49%.

Regarding `C=CCNC(=S)NNC(=O)c1ccc(Br)o1`, the activity change (PNC), negative = inhibition was -23.4%. Next, `CCc1ccc(Oc2coc3cc(OC(=O)c4cc5ccccc5oc4=O)ccc3c2=O)cc1`: 2.64%; `COc1ccc(-c2ccnc(SCC(=O)N3CCOCC3)n2)cc1`: -100% (active).

`CCOCc1nnc(NC(=O)CSc2ccc(C)cc2)s1`: the activity change (PNC), negative = inhibition was -89.8% (active).

For `O=C(Nc1ccccc1Cc1ccccc1)c1ccc2c(c1)SC1=NS(=O)(=O)CCN12`, the activity change (PNC), negative = inhibition was 18.7%. Next, `CCn1c(=N)n(CC(=O)c2cccc(OC)c2)c2ccccc21`: -117% (active).

With `CN(c1ccc(C(=O)NCCC2=CCCCC2)cc1)S(C)(=O)=O`, the activity change (PNC), negative = inhibition is 32.9%.

Take `O=C(O)c1cccc(N=NN2CCCCCC2)c1`: the activity change (PNC), negative = inhibition was 12.1%. The result for `CCOc1ccc(NC(=S)N2CCC(N(C)CC3CCCO3)CC2)cc1` (configuration not stated) reads 0.566%.
